Where “and” joins values, the source holds several entries; their conditions need not be identical. Equal entries are not always repeated. Inconclusive results are not listed. Where a call stands in place of a potency, no number is given. Where a structure was tested more than once in an assay, its records may differ in their call. Calls of active or inactive are those of the source. Unless noted, calls come from the whole dose curve; as a rule, active = well fitted curve in the direction sought with a large enough effect in the repeat runs; inconclusive = weak or mixed curves; inactive = no such curve, though single readings can be large; an effect the other way counts as inactive or inconclusive.
Tests used:
[1] = target: Retinoic acid receptor RXR-alpha (Homo sapiens) (UniProt P19793); test: qHTS assay to identify small molecule agonists of the RXR signaling pathway (AID 1159527; calls by dose curve; note: nearly all actives have a fitted effect of over 35% in size; note: potency is the fitted concentration of half-maximal effect)
Procedure, shortened: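 qHTS of the Tox21 10K library in GeneBLAzer RXR-alpha HEK 293T cells carrying a beta-lactamase reporter […]; 16 hr treatment, 9-cis retinoic acid as agonist control, FRET read-out.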

[2] = qHTS assay to identify small molecule agonists of the RXR signaling pathway - cell viability counter screen (AID 1159529); note: series mostly up to about 77 µM; nearly all actives have a fitted effect of over 50% in size
Procedure, shortened: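 Cell viability is measured by CellTiter-Glo luminescence, 30 min at room temperature, in wells already read for beta-lactamase. Engineered HEK 293T cells (RXR-alpha-UAS-bla) are dosed 16 hr at 37 C. Tetraoctyl ammonium bromide serves as positive control.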

[3] = qHTS assay to identify small molecule antagonists of the retinoid acid receptor (RAR) signaling pathway - cell viability counter screen (AID 1159551); note: nearly all actives have a fitted effect of over 35% in size
Procedure, shortened: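 Retinol-stimulated (1 uM final) C3RL4 cells, compound 6 h, 37 C; readout CellTiter-Glo luminescence (ATP) after 30 min RT incubation.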

[4] = qHTS assay to identify small molecule antagonists of the estrogen related receptor (ERR) signaling pathway from Tox21 library - cell viability counter screen (AID 1224834); note: nearly all actives have a fitted effect of over 30% in size; note: potency is the fitted concentration of half-maximal effect
Procedure, shortened: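 After 17.5 h of compound exposure at 37 C, ERR cells are incubated with CellTiter-Fluor for 30 min and fluorescence intensity serves as the viability measure.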

[5] = target: Luciferin 4-monooxygenase (Photinus pyralis) (UniProt P08659); test: qHTS assay to identify small molecule inhibitors of firefly luciferase (AID 1224835); note: nearly all actives have a fitted effect of over 25% in size; note: potency is the fitted concentration of half-maximal effect
Procedure, shortened: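 Inhibition of purified Photinus luciferase is measured by luminescence. Substrate levels (D-luciferin, ATP) sit at their KM values. Each compound is tested in a concentration series.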

[6] = qHTS assay to identify small molecule agonists of the constitutive androstane receptor (CAR) signaling pathway - cell viability counter screen (AID 1224836); note: series mostly up to about 92 µM; nearly all actives have a fitted effect of over 45% in size
Procedure, shortened: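 Counter screen multiplexed with the CAR reporter readout: HepG2 cells co-transfected with hCAR and the CYP2B6-2.2kb construct receive a 15-concentration compound series and 0.75 uM PK11195 (final), then CellTiter-Fluor fluorescence is read after 23 h.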

[7] = qHTS assay to identify small molecule antagonists of the constitutive androstane receptor (CAR) signaling pathway - cell viability counter screen (AID 1224837); note: series mostly up to about 92 µM; nearly all actives have a fitted effect of over 45% in size
Procedure, shortened: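 Counter screen run in HepG2-CYP2B6-hCAR cells: 4 hr settle, compound titration (15 concentrations) with 50 nM CITCO, 23 hr at 37 C/5% CO2, CellTiter-Fluor fluorescence.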

[8] = qHTS assay to identify small molecule antagonists of the estrogen related receptor signaling pathway with the pleiotropic PPARgamma coactivator (PGC) from Tox21 10K library - cell viability counter screen (AID 1224840; active = well fitted cell-killing curve with a large enough effect in the repeat runs, not every such curve was filed as active; note: nearly all actives have a fitted effect of over 40% in size; note: potency is the fitted concentration of half-maximal effect)
Procedure, shortened: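 Following seeding of 2,000 PGC/ERR cells/well and 6 hours' incubation, test compounds were delivered in DMSO. The plates then sat 17.5 hours at 37 C before a fluorogenic live-cell protease reagent (CellTiter-Fluor) was read after 30 min.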

[9] = target: Thyrotropin receptor (Homo sapiens) (UniProt P16473); test: qHTS assay to identify small molecule agonists of the thyroid stimulating hormone receptor (TSHR) signaling pathway (AID 1224843; calls by dose curve; note: nearly all actives have a fitted effect of over 45% in size; note: potency is the fitted concentration of half-maximal effect)
Procedure, shortened: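 Screening of the Tox21 10K collection used HEK293 cells engineered with TSHR at 800 cells per well. After a 30-min room-temperature compound exposure, HTRF cAMP reagents were added and fluorescence recorded 1 h later.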

[10] = qHTS assay to identify small molecule agonists of the hypoxia (HIF-1) signaling pathway - cell viability counter screen (AID 1224844; calls by dose curve; note: nearly all actives have a fitted effect of over 50% in size)
Procedure, shortened: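 Cells (HRE-bla ME-180, 2,000 per well) sat 5 hrs at 37C, got compound for 17 hrs, were read for CCF4-AM FRET, and were finally lysed with CellTiter-Glo for a 30 min room-temperature luminescence read.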

[11] = target: Nuclear receptor subfamily 1 group I member 3 (Homo sapiens) (UniProt Q14994); test: qHTS assay to identify small molecule antagonists of the constitutive androstane receptor (CAR) signaling pathway (AID 1224838);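 note: HepG2 cells stably expressing hCAR with CYP2B6 luciferase reporter stimulated by CITCO; nearly all actives have a fitted effect of over 40% in size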; note: potency is the fitted concentration of half-maximal effect
Procedure, shortened: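 Cell line: HepG2 double-stable for hCAR and CYP2B6-2.2kb reporter. Agonist: CITCO, 50 nM final. Compounds: 15 concentrations, 24 h, 37 C. Detection: ONE-Glo luminescence.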

[12] = target: Nuclear receptor subfamily 1 group I member 3 (Homo sapiens) (UniProt Q14994); test: qHTS assay to identify small molecule agonists of the constitutive androstane receptor (CAR) signaling pathway (AID 1224839); note: nearly all actives have a fitted effect of over 15% in size; note: potency is the fitted concentration of half-maximal effect
Procedure, shortened: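 A 15-concentration quantitative screen uses HepG2 cells co-transfected stably with human CAR and CYP2B6-2.2kb reporter. Treatment lasts 24 h with 0.75 uM PK11195 final present; ONE-Glo luminescence is the signal.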

[13] = qHTS assay to identify small molecule antagonists of the retinoic acid receptor (RAR) signaling pathway (AID 1159552; note: nearly all actives have a fitted effect of over 50% in size; note: potency is the fitted concentration of half-maximal effect)
Procedure, shortened: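 Quantitative HTS in C3RL4 RARE-luciferase reporter cells. Compounds were added with 1 uM (final) retinol; luminescence was read after 6 hr.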

[14] = qHTS assay to identify small molecule agonists of the retinoic acid receptor (RAR) signaling pathway (AID 1159553); note: potency is the fitted concentration of half-maximal effect
Procedure, shortened: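 Reporter readout comes from luciferase under RARE control in C3RL4 cells; compound exposure lasts 6 hr at 37 C in 5% CO2, and luminescence is recorded following a 30 min room-temperature incubation with reagent.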

[15] = qHTS assay to identify small molecule antagonists of the estrogen related receptor (ERR) signaling pathway (AID 1224819;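 note: luminescence from an ERR-driven luciferase reporter measured with One-Glo reagent; series mostly up to about 46 µM; nearly all actives have a fitted effect of over 50% in size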)
Procedure, shortened: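 Luminescence readout (One-Glo, 30 min, RT) of ERR cell line after 18 h compound exposure at 37 C; cells seeded 2,000/well, pre-incubated 6 h, compounds pinned from DMSO stocks.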

[16] = qHTS assay to identify small molecule agonists of the estrogen related receptor (ERR) signaling pathway (AID 1224820)
Procedure, shortened: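 Cells: ERR line from NTP, 2,000/well. Pre-incubation 6 h, 37 C/5% CO2. Compound (DMSO) pin transfer, 18 h 37 C. One-Glo, 30 min RT, luminescence.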

[17] = system: estrogen-related receptor alpha (ERRalpha) with PGC-1alpha coactivator, human; test: qHTS assay to identify small molecule antagonists of the estrogen related receptor signaling pathway with the pleiotropic PPARgamma coactivator (PGC) (AID 1224821; calls by dose curve)
Procedure, shortened: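 Luminescent read-out (One-Glo, 30 min at room temperature) following 18 h treatment of PGC/ERR cells at 37 C with compounds delivered in DMSO. Cells had settled 6 h at 37 C/5% CO2 before dosing.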

[18] = qHTS assay to identify small molecule antagonists of the estrogen related receptor signaling pathway with the pleiotropic PPARgamma coactivator (PGC) cell viability counter screen (AID 1224822; note: series mostly up to about 46 µM)
Procedure, shortened: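 PGC/ERR cells were plated at 2,000 per well and allowed 6 h to settle before compound addition. Following 17.5 h at 37 C, CellTiter-Fluor reagent was added and fluorescence was read 30 min later.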

[19] = qHTS assay to identify small molecule agonists of the estrogen related receptor signaling pathway with the pleiotropic PPARgamma coactivator (PGC) (AID 1224823)
Procedure, shortened: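 Steps: plate PGC/ERR cells at 2,000 cells/well; incubate 6 h, 37 C/5% CO2; pin-transfer compounds (DMSO); incubate 18 h, 37 C; add One-Glo; 30 min RT; read luminescence.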

[20] = qHTS assay to identify small molecule antagonists of the estrogen related receptor signaling pathway with the pleiotropic PPARgamma coactivator (PGC) from Tox21 10K library (AID 1224841; call rule not given here)
Procedure, shortened: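 qHTS antagonist format: PGC/ERR cells, 2k/well, compound in DMSO by pin transfer after 6 h attachment, 18 h treatment at 37 C, One-Glo luminescence read at 30 min.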

Sequence of Retinoic acid receptor RXR-alpha (Homo sapiens) (P19793 whole entry, looked up): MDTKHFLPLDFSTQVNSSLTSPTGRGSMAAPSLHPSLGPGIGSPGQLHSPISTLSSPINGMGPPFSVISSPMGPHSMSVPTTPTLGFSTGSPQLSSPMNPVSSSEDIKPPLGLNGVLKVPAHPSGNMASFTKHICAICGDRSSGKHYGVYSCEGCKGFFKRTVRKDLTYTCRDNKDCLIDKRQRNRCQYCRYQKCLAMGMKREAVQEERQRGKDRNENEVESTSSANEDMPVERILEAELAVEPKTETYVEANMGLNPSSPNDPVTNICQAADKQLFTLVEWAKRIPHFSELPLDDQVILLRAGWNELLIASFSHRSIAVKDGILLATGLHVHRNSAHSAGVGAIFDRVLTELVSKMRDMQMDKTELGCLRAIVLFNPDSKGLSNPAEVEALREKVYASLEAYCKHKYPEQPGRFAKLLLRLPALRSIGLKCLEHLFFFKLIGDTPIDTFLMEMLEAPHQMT
Sequence of Thyrotropin receptor (Homo sapiens) (P16473 whole entry, looked up): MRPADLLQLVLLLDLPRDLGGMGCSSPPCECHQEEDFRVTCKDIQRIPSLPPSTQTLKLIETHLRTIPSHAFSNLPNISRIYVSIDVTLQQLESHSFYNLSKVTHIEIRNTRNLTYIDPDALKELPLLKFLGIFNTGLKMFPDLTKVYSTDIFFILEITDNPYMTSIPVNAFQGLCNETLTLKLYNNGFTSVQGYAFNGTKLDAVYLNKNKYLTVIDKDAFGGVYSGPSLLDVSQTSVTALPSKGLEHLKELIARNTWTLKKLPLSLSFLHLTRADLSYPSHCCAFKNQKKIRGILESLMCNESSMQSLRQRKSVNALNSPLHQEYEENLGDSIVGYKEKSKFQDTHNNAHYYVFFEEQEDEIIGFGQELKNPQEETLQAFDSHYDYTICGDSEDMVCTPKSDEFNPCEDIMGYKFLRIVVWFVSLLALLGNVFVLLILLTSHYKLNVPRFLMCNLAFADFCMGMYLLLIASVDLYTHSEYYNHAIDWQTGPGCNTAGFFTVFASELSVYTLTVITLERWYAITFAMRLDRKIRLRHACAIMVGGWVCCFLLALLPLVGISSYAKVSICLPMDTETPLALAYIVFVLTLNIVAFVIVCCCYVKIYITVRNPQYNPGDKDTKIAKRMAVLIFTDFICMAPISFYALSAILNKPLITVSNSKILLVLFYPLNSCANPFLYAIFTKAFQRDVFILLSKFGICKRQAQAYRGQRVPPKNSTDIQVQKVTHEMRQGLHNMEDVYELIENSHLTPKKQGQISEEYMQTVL
Sequence of Nuclear receptor subfamily 1 group I member 3 (Homo sapiens) (Q14994 whole entry, looked up): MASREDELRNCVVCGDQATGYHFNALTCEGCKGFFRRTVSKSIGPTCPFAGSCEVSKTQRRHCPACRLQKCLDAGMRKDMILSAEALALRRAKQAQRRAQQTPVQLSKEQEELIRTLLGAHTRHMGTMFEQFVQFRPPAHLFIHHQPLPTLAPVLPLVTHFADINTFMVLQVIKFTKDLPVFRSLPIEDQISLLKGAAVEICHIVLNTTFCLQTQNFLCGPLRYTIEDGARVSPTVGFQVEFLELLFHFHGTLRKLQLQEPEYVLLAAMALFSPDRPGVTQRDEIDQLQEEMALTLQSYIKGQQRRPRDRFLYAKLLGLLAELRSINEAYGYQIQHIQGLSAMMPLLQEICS
Sequence of Luciferin 4-monooxygenase (Photinus pyralis) (P08659 whole entry, looked up): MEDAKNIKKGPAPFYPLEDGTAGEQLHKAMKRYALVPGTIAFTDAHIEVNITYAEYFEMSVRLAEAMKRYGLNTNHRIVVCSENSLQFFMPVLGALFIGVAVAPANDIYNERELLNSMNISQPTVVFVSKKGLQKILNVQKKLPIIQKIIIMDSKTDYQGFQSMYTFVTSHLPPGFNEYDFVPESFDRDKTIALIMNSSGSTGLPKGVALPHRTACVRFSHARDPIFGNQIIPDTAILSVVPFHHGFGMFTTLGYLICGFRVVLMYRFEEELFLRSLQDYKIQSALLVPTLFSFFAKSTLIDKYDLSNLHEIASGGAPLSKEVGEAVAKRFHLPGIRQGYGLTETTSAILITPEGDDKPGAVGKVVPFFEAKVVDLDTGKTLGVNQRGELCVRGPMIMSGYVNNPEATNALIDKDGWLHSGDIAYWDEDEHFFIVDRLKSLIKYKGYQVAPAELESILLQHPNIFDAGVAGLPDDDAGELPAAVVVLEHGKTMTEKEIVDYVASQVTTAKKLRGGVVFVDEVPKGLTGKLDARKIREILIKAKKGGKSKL

| Compound | Potency [1] | Potency [2] | outcome [3] | Potency [4] | Potency [5] | Potency [6] | Potency [7] | Potency [8] | Potency [9] | Potency [10] | Potency [11] | Potency [12] | Potency [13] | Potency [14] | Potency [15] | outcome [16] | outcome [17] | outcome [18] | outcome [19] | Potency [20] |
| --- | --- | --- | --- | --- | --- | --- | --- | --- | --- | --- | --- | --- | --- | --- | --- | --- | --- | --- | --- | --- |
| C#C[C@]1(O)CC[C@H]2[C@@H]3CCC4=CC(=O)CC[C@@H]4[C@H]3CC[C@@]21CC | inactive | inactive | inactive | inactive and 54.5 µM (active) | inactive | inactive | inactive | inactive | inactive | inactive | – | – | – | – | – | – | – | – | – | – |
| Cc1c(N(C)C)c(=O)n(-c2ccccc2)n1C | inactive | inactive | inactive | inactive | inactive | inactive | inactive | inactive | inactive | inactive | inactive | inactive | – | – | – | – | – | – | – | – |
| CC(C)=CCC/C(C)=C/CO | inactive | inactive | inactive | inactive | inactive | inactive | inactive | inactive | inactive | inactive | – | – | – | – | – | – | – | – | – | – |
| COC(=O)c1ccc(O)cc1 | inactive and 6.16 µM (active) | inactive | inactive | inactive | inactive | inactive | inactive | inactive | inactive | inactive | – | – | inactive | inactive | – | – | – | – | – | – |
| CCCCCCCCCCCCCC(=O)OC(C)C | inactive | inactive | inactive | inactive | inactive | inactive | inactive | inactive | inactive | inactive | – | – | inactive | inactive | – | – | – | – | – | – |
| Nc1ccc(N=Nc2ccccc2)c(N)n1 | inactive | inactive | inactive | 48.8 µM (active) and 48.6 µM (active) and 21.1 µM (active) | 8.99 µM (active) and 7.96 µM (active) and 7.76 µM (active) | – | – | 38.6 µM (active) | inactive | inactive | inactive | 24.5 µM (active) and 9.69 µM (active) and 5.96 µM (active) | inactive | 1.23 µM (active) and 969 nM (active) and 2.37 µM (active) | – | – | – | – | – | – |
| CCOC(=O)C(C)(C)Oc1ccc(Cl)cc1 | inactive | inactive | inactive | inactive | inactive | inactive | inactive | inactive | inactive | inactive | – | – | – | – | inactive | inactive | inactive | inactive | inactive | inactive |
| COC1=CC(=O)C[C@@H](C)[C@]12Oc1c(Cl)c(OC)cc(OC)c1C2=O | inactive | inactive | inactive | – | inactive | inactive | inactive | inactive | 9.6 µM (active) and 17.2 µM (active) | inactive | 9.6 µM (active) and 13.7 µM (active) | inactive | 9.6 µM (active) | inactive | – | – | – | – | – | inactive |
